Source: PubChem BioAssay (several laboratories)
tim23-1 inh: growth inhibitors of tim23-1 mutant yeast. S. cerevisiae tim23-1 growth, BacTiter-Glo luminescence, 24 h. inhibition, % at 20 µM. 1.3% of 330,000 active;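 active = growth inhibition of the mutant yeast at or above 50%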;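 also: temperature-sensitive mutant grown at 25 °C; plate controls were DMSO-treated mutant yeast for no effect and medium wells lacking yeast for full effect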
NLRP3 yeast inh: NALP3 inhibition in yeast | Yeast reconstituted NLRP3/ASC/caspase-1, beta-gal luminescence, 24 h | inhibition, % at 10 µM | 0.39% of 330,000 active;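 active = inhibition of 50% or more; inactive = inhibition below 50%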;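 also: plate controls were induced DMSO wells for no effect and uninduced yeast grown without galactose for full effect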
PfHsp90 set2: inhibits growth of yeast expressing Plasmodium falciparum Hsp90 | S. cerevisiae expressing PfHsp90, BacTiter-Glo ATP, 48 h; yeast lacking PDR1 and PDR3 efflux regulators | inhibition, % at 9.4 µM | 0.32% of 310,000 active;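 active = every replicate shows inhibition above about 80%, whatever the replicate mean, limit read from the data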;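 also: 0% = DMSO neutral controls and 100% = 20 µM radicicol positive controls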
TIM10 inh: growth inhibitors of TIM10 yeast strain; S. cerevisiae TIM10 strain growth, BacTiter-Glo luminescence, 24 h; inhibition, % at 10 µM; 1.4% of 330,000 active; AID 463195;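 active = inhibition of 40% or more at the single tested concentration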;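 also: wild-type TIM10 isogenic control strain grown at permissive 25 °C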
tim10-1 inh: growth inhibitors of tim10-1 mutant yeast; AID 463190; 2.2% of 330,000 active; inhibition, % at 20 µM; S. cerevisiae tim10-1 ts strain growth, BacTiter-Glo, 24 h;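 active = inhibition of at least 40%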;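 also: mutant grown at 25 °C; 0% = DMSO wells with yeast and 100% = wells holding no yeast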
tim23-1 confirm: confirmation of tim23-1 mutant yeast growth inhibitors; shares compounds with tim23-1 inh; S. cerevisiae tim23-1 growth, BacTiter-Glo luminescence, 24 h; inhibition, % at 20 µM; 83% of 4,400 active;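 active = inhibition above about 39% in either of two replicate wells at 20 µM, limit read from the data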;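 also: temperature-sensitive tim23-1 mutant grown at 25 °C; 0% = DMSO wells with yeast and 100% = medium wells without yeast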
* hit, by the source's call; / = not tested or not shown. This is a sample that favours compounds with a hit; in the whole collection about 3.7% have one here.

SMILES | tim23-1 inh | NLRP3 yeast inh | PfHsp90 set2 | TIM10 inh | tim10-1 inh | tim23-1 confirm
COCCC(=O)N1CCC(Oc2ccc(C(=O)N(C)CCCC3CCCC3)cc2)CC1 | 18 | 10 | 5 | 19 | 26 | /
Cc1ccc(C(=O)N2CCN(Cc3ccc4c(c3)OCO4)CC2)cc1C | 18 | 25 | 13 | -9 | -26 | /
N#C/C(=C\c1ccccc1)C(=O)Nc1ccccn1 | 53* | 11 | -1 | 30 | 14 | 25
CCOc1ccc(-c2nc(CSCC(=O)NC3CC3)c(C)o2)cc1 | 21 | 14 | 5 | -2 | 15 | /
Cc1ccc(OC(C)C(=O)Nc2ncc(Cl)cc2Cl)c([N+](=O)[O-])n1 (stereo not drawn) | 25 | 11 | -11 | -23 | -43 | /
NC(=S)N/N=C/c1ccc(-c2ccc(Cl)c(Cl)c2)o1 | 58* | 18 | -149 | 27 | 39 | 60*
COC1=CC(=O)c2ccccc2C1=O | 78* | -35 | -3 | 25 | 38 | 79*
CCCOc1cccc(C(=O)N(Cc2cccs2)C2CCS(=O)(=O)C2)c1 (stereo not drawn) | 11 | -2 | 40 | 3 | 19 | /
CCOC(=O)C1CCN(C(=S)Nc2cc(OC)c(OC)cc2C(=O)OC)CC1 | 33 | 24 | -10 | 10 | 14 | /
CCOc1ccccc1NC(=O)C(=O)N/N=C/c1cc(Br)ccc1O | 59* | 1 | -7 | 18 | 25 | 51*
O=C1/C(=C/c2ccccn2)SC(=S)N1Nc1ncc(C(F)(F)F)cc1Cl | / | / | 3 | / | / | /
COc1ccc(NC(=O)COC(=O)c2ccc(O)cc2)c([N+](=O)[O-])c1 | -10 | 31 | 3 | 13 | -18 | /
CC(C)OC(=O)CSc1nc(N)c(C#N)c(-c2cccs2)c1C#N | 10 | -3 | / | 6 | 16 | /
COc1cc(C)ccc1Oc1ncnc(N)c1[N+](=O)[O-] | 20 | 16 | 1 | 7 | 19 | /
CCOC(=O)c1c(C=O)c2sc(C)cc2n1C | 53* | 34 | -5 | -7 | -1 | 45*
CC1=NN(c2ccccc2)C(=O)/C1=C\c1c(C)[nH]n(-c2ccccc2)c1=O | 7 | 22 | -14 | 11 | 12 | /
CN(C)C(=O)c1c(NC(=O)c2ccco2)sc2c1CCCCC2 | 60* | -6 | 17 | 35 | 35 | 49*
COc1ccc(NC(=O)c2cccs2)cn1 | 52* | 29 | -6 | 19 | 16 | 48*
O=C(Nc1ccc2c(c1)OCO2)N1CCN(c2ncc(C(F)(F)F)cc2Cl)CC1 | 12 | -9 | -17 | 7 | 6 | /
CC1(C)Cc2ccccc2-c2nc(NN)[nH]c(=O)c21 | 51* | -2 | 1 | 2 | 36 | 36
Cc1ccc(NC(=O)C(C)OC(=O)/C=C/c2ccccc2)cc1S(=O)(=O)N1CCOCC1 (stereo not drawn) | 11 | 13 | -27 | 13 | 14 | /
Cn1nnnc1Sc1ncnc2scc(-c3ccc(Br)cc3)c12 | 68* | 3 | / | 21 | 20 | 59*
COc1ccc(CCN2CC(C(=O)OCC(=O)N(C)CC(=O)Nc3ccccc3Cl)CC2=O)cc1OC (stereo not drawn) | / | / | 17 | / | / | /
O=C1/C(=C/c2ccc([N+](=O)[O-])cc2)C=C(c2ccccc2)N1c1ccccc1 | 21 | 9 | 4 | 10 | 30 | /
CCOc1ccc2c3c(c(=O)oc2c1OCC)CCCC3 | 52* | 22 | / | 20 | 39 | 39*
SMILES | tim23-1 inh | NLRP3 yeast inh | PfHsp90 set2 | TIM10 inh | tim10-1 inh | tim23-1 confirm
C=CCn1cccc(C(=O)Nc2ccc(Cl)cc2)c1=O | 53* | 8 | -32 | 18 | 22 | 21
CC(C)C(=O)Nc1ncc(Cc2cccc(Cl)c2)s1 | 55* | 23 | -55 | 31 | 38 | 40*
O=C1c2ccccc2NC(c2ccc(Cl)cc2Cl)N1Cc1ccccc1 (stereo not drawn) | 35 | 13 | / | 20 | 23 | /
S=C(Nc1ccc2nsnc2c1)N1CCCCCC1 | 55* | 3 | -8 | 19 | 26 | 40*
CCCNC(=O)c1n[nH]c2c1CC(C(C)(C)CC)CC2 (stereo not drawn) | 57* | 10 | 7 | 24 | 37 | 58*
CC(=O)c1c(C(C)=O)c(C)n(NC(=O)c2ccccc2O)c1C | 6 | -5 | -3 | -8 | 4 | /
O=C(/C=C/c1c(F)cccc1Cl)N1CCc2ccccc2C1 | 59* | 34 | -96 | 12 | 20 | 59*
O=C1c2cccc3c(Cl)ccc(c23)C(=O)N1O | 61* | 41 | -6 | 10 | 23 | 69*
COc1ccc(-c2nn(-c3ccccc3)cc2/C=N/O)cc1OC | 27 | 18 | -12 | 18 | 21 | /
CN(C)CCCN(Cc1ccccc1)C(=S)Nc1ccc(OC(F)F)cc1 | 1 | 14 | 5 | -9 | 4 | /
O=c1c2ccc([N+](=O)[O-])cc2ncn1CCOc1ccc(Cl)cc1 | 62* | 16 | 45 | 39 | 7 | 65*
Cc1ccc(-c2nc3sc4c(c3c(=O)n2N)CCCC4)cc1 | 39 | 1 | -1 | 12 | 24 | /
COc1ccccc1NC(=O)c1nc(S(=O)(=O)Cc2ccccc2)ncc1Cl | 53* | 14 | 21 | 36 | 28 | 48*
Cc1cc(C)nc(SCC(=O)c2cc3ccccc3oc2=O)n1 | 50* | 1 | 1 | 22 | 16 | 43*
O=C(CCc1ccccc1)NNC(=O)c1cccc(F)c1 | 2 | 8 | -13 | -12 | -2 | /
CC(C)CNC(=O)COc1ncnc2ccccc12 | 5 | 12 | -20 | 2 | 6 | /
Cc1scc(C(=O)N/N=C/c2ccco2)c1C | 15 | -1 | 66 | 5 | -11 | /
CC1=C(OC(=O)c2ccccc2)C(C)(C)C(c2ccc(Br)cc2)OC1=O (stereo not drawn) | 33 | 10 | -153 | 11 | 16 | /
Cc1nc(-c2ccc(NC(=O)c3ccc(Br)o3)cc2)cs1 | 62* | 38 | 24 | 9 | 5 | 56*
COc1ccc(NC(=O)c2cccc3ccccc23)cc1 | 2 | 26 | -15 | 2 | -6 | /
Cn1c(SC/C=C/c2ccccc2)nnc1-c1cccs1 | 57* | 36 | 3 | -4 | 6 | 45*
O=C(Nc1ccccc1)N(c1ccccc1)C1C=CS(=O)(=O)C1 (stereo not drawn) | -16 | 9 | / | -23 | -14 | /
O=C(O)c1ccc(NC2=C/C(=N/S(=O)(=O)c3ccccc3)c3ccccc3C2=O)cc1 | 40 | -1 | -30 | 14 | 38 | /
